CASP6 VEID inh – human caspase-6 inhibitors, primary screen, biochemical, VEID-R110 fluorescence, single point, set 2. P55212. purified caspase-6, Z-VEID-R110 cleavage fluorescence. inhibition, % at 12.5 µM. actives 0.53% (n = 350,000);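 active = mean inhibition across replicates at least about 35%, with every replicate also reaching that limit, limit read from the data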
Target sequence (P55212 24-179 limits assumed): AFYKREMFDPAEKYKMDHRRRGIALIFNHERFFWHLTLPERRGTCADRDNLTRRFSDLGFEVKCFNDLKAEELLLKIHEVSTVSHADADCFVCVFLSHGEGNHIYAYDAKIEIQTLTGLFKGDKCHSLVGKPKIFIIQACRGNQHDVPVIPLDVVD
Target sequence (P55212 194-293 limits assumed): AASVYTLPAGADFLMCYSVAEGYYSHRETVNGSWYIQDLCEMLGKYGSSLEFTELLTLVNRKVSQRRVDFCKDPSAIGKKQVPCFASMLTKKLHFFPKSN
NSD2 inh – NSD2 histone methyltransferase inhibitors, primary screen, biochemical, AlphaScreen, single concentration, set 2; inhibition, % at 12.5 µM; actives 0.54% (n = 310,000); Histone-lysine N-methyltransferase NSD2 (Homo sapiens), O96028; NSD2 peptide methylation, 120 min; in the data active = inhibition above about 50%
CFTR F508del cor – F508del CFTR correction, initial screen, CFBE line, single point; actives 0.36% (n = 350,000); CFBE cells, YFP halide quenching; stimulated with forskolin plus potentiator P3; % fluorescence drop versus neutral controls; activity (quench increase), % at 7.58 µM;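 active = mean added fluorescence quench of at least 8% versus neutral control, with both replicates also reaching 8%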;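 also: cells transiently co-express mutant CFTR-F508del with the halide-sensitive YFP; corrector assay measuring rescue of mutant channel to the surface after 24 h compound exposure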
ALR inh – inhibitors of human ALR sulfhydryl oxidase, primary screen, biochemical, H2O2 detection, HRP-luminol luminescence, single point | FAD-linked sulfhydryl oxidase ALR (Homo sapiens), P55789 | purified ALR, DTT oxidation | inhibition, % (no concentration beside the values) | actives 3.8% (n = 290,000);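 active = mean replicate inhibition above about 79%, with every replicate also reaching it, limit read from the data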
Target sequence (P55789 whole entry, looked up): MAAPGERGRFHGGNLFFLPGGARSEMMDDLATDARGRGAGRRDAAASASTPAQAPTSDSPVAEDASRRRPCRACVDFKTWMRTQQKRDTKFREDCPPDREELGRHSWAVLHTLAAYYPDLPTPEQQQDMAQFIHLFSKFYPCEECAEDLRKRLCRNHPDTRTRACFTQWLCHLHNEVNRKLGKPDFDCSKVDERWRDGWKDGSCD
HIV Env fusion – inhibitors of HIV-1 Env-driven cell-cell fusion, primary screen, HeLa-JRFL effector, CEM21 target cells, luciferase. AID 651610, 2012. actives 1.1% (n = 360,000). inhibition, % at 12.3 µM;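 active = mean replicate inhibition score of at least 50 and every replicate individually at or above 50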
PglD inh – C. jejuni PglD acetyltransferase inhibitors, primary screen, biochemical, DTNB colorimetric, single point | UDP-N-acetylbacillosamine N-acetyltransferase PglD (Campylobacter jejuni) | purified PglD enzyme, DTNB colorimetric CoA detection | inhibition, % at 12.5 µM | actives 0.098% (n = 360,000); in the data active = inhibition above about 16%, passing the limit was not always enough
Each line names hits and unclear results; the compound was inactive in the other large screens; [ ] = dose if it differs, or a comment. Hits are enriched below; roughly 4.1% of the tested compounds scored in any of these assays.

CCCNC(=O)Nc1ccc2c(c1)C(=O)N(C)C[C@H](OC)[C@@H](C)CN(CC1CCCC1)[C@@H](C)CO2	none (no result: CASP6 VEID inh, NSD2 inh, ALR inh, HIV Env fusion, PglD inh)
O=C(NNC1=Nc2ccccc2SC1)c1ccc(Cl)cc1	HIV Env fusion 61
Cc1ccc(S(=O)(=O)N(C)C[C@H]2Oc3ccc(NC(=O)Nc4c(C)noc4C)cc3CC(=O)N([C@H](C)CO)C[C@@H]2C)cc1	none (no result: CASP6 VEID inh, NSD2 inh, ALR inh)
Cc1cc2c(=Cc3ccc(N(C)C)cc3)c3ccccc3n2[n+]1C	NSD2 inh 55 (no result: ALR inh, PglD inh)
Oc1ccc(N2CCN(C(c3cccs3)c3nnnn3CCc3ccccc3)CC2)cc1 (stereo not given)	ALR inh 95.8 (no result: CASP6 VEID inh, CFTR F508del cor, HIV Env fusion)
Clc1ccccc1CSc1nnc(-c2ccccn2)n1Cc1ccco1	ALR inh 92.5, HIV Env fusion 65.9 (no result: CASP6 VEID inh, CFTR F508del cor)
COc1ccccc1NS(=O)(=O)c1cccc(C(=O)N/N=C/c2c(CO)cnc(C)c2O)c1	none (no result: HIV Env fusion)
N#CC1=C(N)Oc2cc(N)ccc2C1c1ccc(F)cc1 (stereo not given)	ALR inh 98 (no result: CASP6 VEID inh, CFTR F508del cor)
C/C(=N\NC(=O)C(c1ccccc1)c1ccccc1)c1ccc(O)cc1	ALR inh 90
C[C@H](CO)N1C[C@H](C)[C@@H](CN(C)CC2CCCC2)Oc2ncc(Br)cc2C1=O	none (no result: NSD2 inh, ALR inh)
O=C(CN1C(=O)C2CC=CCC2C1=O)Nc1nc2ccc(F)cc2s1 (stereo not given)	ALR inh 98 (no result: PglD inh)
CCCCOC(=O)C[N+](C)(C)CCOC1CC2CCC1(C)C2(C)C (stereo not given)	HIV Env fusion 103
Cc1ccc(C2CC(=O)c3cnc(N4CCc5ccccc5C4)nc3C2)cc1 (stereo not given)	HIV Env fusion 68 (no result: CASP6 VEID inh, CFTR F508del cor)
C[C@@H]1CCCCO[C@@H](CN(C)C(=O)Nc2cccc3ccccc23)[C@@H](C)CN([C@@H](C)CO)C(=O)c2cc(NC(=O)Cc3ccccc3)ccc2O1	none (no result: NSD2 inh, ALR inh, HIV Env fusion, PglD inh)
S=c1[nH]nc(-c2ccncc2)n1/N=C/C=C/c1ccco1	CASP6 VEID inh 51 (no result: PglD inh)
COc1ccc(CN(C)C[C@@H]2OCCCC[C@@H](C)Oc3ccc(NS(C)(=O)=O)cc3C(=O)N([C@H](C)CO)C[C@H]2C)cc1	none (no result: CASP6 VEID inh, NSD2 inh, ALR inh, PglD inh)
Cc1cccc(N2CCN(C(=O)CCNS(=O)(=O)c3cccs3)CC2C)c1 (stereo not given)	ALR inh 93
C[C@@H]1CCCCO[C@H](CN(C)C)[C@H](C)CN([C@H](C)CO)C(=O)c2cc(NC(=O)CCCN(C)C)ccc2O1	none (no result: CASP6 VEID inh, NSD2 inh, ALR inh, PglD inh)
COc1ccc(/C(C)=N/Nc2nncc3ccccc23)cc1	none
CN(C)CCCn1c2c(c(SCC(=O)Nc3cccc4ccccc34)nc1=O)CCC2	none
COCCn1c(SCC(=O)Nc2ccc3c(c2)OCCO3)nc2c(c1=O)SC(C)C2 (stereo not given)	ALR inh 99 (no result: NSD2 inh)
O=C(O)c1ccccc1NC(=S)NC(=O)c1cccc2ccccc12	ALR inh 97.9
COc1cccc(NC(=S)Nc2ccc(F)cc2)c1	none
CC[n+]1c(/C=C(\C)SC)sc2ccccc21	none (no result: HIV Env fusion)
CSCc1ccc(C(=O)NC(C)c2cnn(-c3ccccn3)c2C)o1 (stereo not given)	ALR inh 90
COCC(=O)N1CC(=O)N2[C@@H](CO)[C@@H](c3ccc(C#CC4CCCC4)cc3)[C@@H]2C1	none (no result: NSD2 inh, ALR inh, HIV Env fusion, PglD inh)
Cc1ccc(N2CCC(N3CCN(C4CCCCC4)C(CCO)C3)CC2)cc1 (stereo not given)	ALR inh 99 (no result: CASP6 VEID inh, CFTR F508del cor)
O=C(C[C@@H]1C[C@H]2c3cc(NC(=O)CC4CC4)ccc3O[C@H]2[C@H](CO)O1)NCc1cccc(F)c1	CFTR F508del cor 9.0 (no result: NSD2 inh, ALR inh, HIV Env fusion)
Cc1ccc(S(=O)(=O)N(C)c2ccc(C(=O)N(C)Cc3nc4ccccc4c(=O)[nH]3)cc2)cc1	HIV Env fusion 58 (no result: ALR inh)
CO[C@H]1CN(C)C(=O)c2ccc(NC(=O)C3CC3)cc2OC[C@@H](C)N(C)C[C@@H]1C	none (no result: NSD2 inh, ALR inh, HIV Env fusion)
Cn1c(SCC(=O)NC2CCCCC2)nnc1-c1ccccn1	CASP6 VEID inh 39
CC(=O)Nc1ccc(SC[C@H](Cc2ccccc2)N2CCN(CCc3ccccc3)CCC2=O)cc1	none (no result: NSD2 inh, ALR inh)
Cc1cccc(OCCCC(=O)Nc2ccc(Cl)c(S(=O)(=O)N3CCOCC3)c2)c1	HIV Env fusion 61.9
CCOC(=O)C1=C(C(=O)OCC)C2N(Cc3ccc(Br)cc3)c3ccccc3[C@@]23C[C@@H](C(=O)OC)N(S(=O)(=O)c2cccs2)C3=N1 (stereo not given in full)	HIV Env fusion 59 (no result: NSD2 inh, ALR inh, PglD inh)
N#Cc1ncn(C2OC(CO)C(O)C2O)c1N (stereo not given)	CFTR F508del cor 10.0 (no result: ALR inh, PglD inh)
COc1ccc(-c2[nH]c(-c3ccc(C(=O)O)cc3)nc2-c2ccccc2)cc1	ALR inh 99 (no result: CASP6 VEID inh, CFTR F508del cor)
COc1ccc(/C=N\NC(=O)CNC(=O)C2COc3ccccc3O2)cc1[N+](=O)[O-] (stereo not given)	none
Cc1noc(C)c1S(=O)(=O)N(C)C[C@H]1Oc2ccc(NC(=O)Cc3ccccc3)cc2CC(=O)N([C@H](C)CO)C[C@@H]1C	none (no result: CASP6 VEID inh, NSD2 inh, ALR inh)
Cc1ccc(/C=C2\SC(=S)N(CCC(=O)NNC(=O)c3ccc(O)cc3)C2=O)cc1	none
Nc1n[nH]c2cc(=O)n(-c3cccc(C(F)(F)F)c3)nc12	ALR inh 93.4
COc1cc2c(cc1OC)C(c1c(Cl)cccc1Cl)=NCC2	HIV Env fusion 60 (no result: ALR inh, PglD inh)
Nc1ccc2ccc(O)cc2c1	none (no result: ALR inh)
COc1ccc(-c2nc(CS(=O)CC(=O)NCc3ccc(C)cc3)c(C)o2)cc1OC (stereo not given)	ALR inh 99 (no result: CASP6 VEID inh, NSD2 inh, CFTR F508del cor, HIV Env fusion)
C[C@@H](NC(=O)C[C@H]1C=C[C@@H](NC(=O)C2CCC2)[C@H](CO)O1)c1ccccc1	none (no result: NSD2 inh, ALR inh)
Cc1ccc(S(=O)(=O)N(C)C[C@H]2Oc3ccc(NC(=O)Nc4ccccc4)cc3CC(=O)N([C@H](C)CO)C[C@@H]2C)cc1	none (no result: NSD2 inh, ALR inh, HIV Env fusion)
CNC[C@H]1Oc2ccc(N(C)C)cc2CC(=O)N([C@@H](C)CO)C[C@H]1C	none (no result: NSD2 inh, ALR inh)
CO/N=C/c1ccc(N2CCN(C(=O)c3ccc(F)cc3)CC2)c([N+](=O)[O-])c1	none (no result: CASP6 VEID inh, CFTR F508del cor)
COc1cccc(/C=N/NC(=O)CSCC(=O)Nc2ccccc2)c1O	ALR inh 91.4 (no result: HIV Env fusion)
CCCN1C[C@H](C)[C@H](OC)CN(C)C(=O)c2ccc(NS(=O)(=O)c3ccccc3)cc2OC[C@@H]1C	none (no result: NSD2 inh, ALR inh)
CC1CCCCN1CCNC(=O)c1cc2c(-c3ccccc3F)nn(C)c2s1 (stereo not given)	none (no result: NSD2 inh)
Cc1cc([N+](=O)[O-])nn1CCCC(=O)N1CCN(c2ccccc2)CC1	ALR inh 98 (no result: CFTR F508del cor, PglD inh)
COC(=O)[C@@]1(Cc2ccccc2)[C@H]2C(=O)N(Cc3ccccc3)C(=O)[C@H]2[C@H]2CN=C(SCC(=O)c3ccccc3)N21	none (no result: NSD2 inh, ALR inh)
COC(C(=O)N/N=C(\C)c1ccc(O)cc1)c1ccccc1 (stereo not given)	ALR inh 98
O=C(O)c1cc(S(=O)(=O)Nc2ccc3cn[nH]c3c2)ccc1O	CASP6 VEID inh 60
CCOc1ccc(NCc2cccn2-c2nnc(N3CCC(C(=O)NCCCN4CCCCC4CC)CC3)s2)cc1 (stereo not given)	ALR inh 99
O=C(c1ccoc1)N1CCCC(N2CCN(c3cccc(Cl)c3)CC2)C1 (stereo not given)	ALR inh 93

Bioassay records: PubChem BioAssay, Broad Institute
